A selection: hits, their analogues and other compounds. The true share with any hit is near 8.1%.
ELG1 DNA repair – blocks ELG1-dependent DNA repair in HEK293T cells. HEK293T ELG1-luciferase reporter, luminescence, 16 h; DNA damage induced by 5-fluorouridine. Potency, µM (titrated, usually from 46.1 µM), usual class: inhibitors. 2.3% of 330,000 active. AID 504467; note: nearly all actives have a fitted effect of over 55% in size
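Reporter activity after DNA damage by 5-fluorouridine is monitored. Compound-treated cells incubate 16 hr at 37 °C, then ONE-Glo is added for 30 min before luminescence reading.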
KB-3-1 tox – KB-3-1 parental cell cytotoxicity. KB-3-1 viability, CellTiter-Glo ATP luminescence, 72 h. Potency, µM (titrated, usually from 46.1 µM), most hits filed as cytotoxic. 1.4% of 400,000 active. AID 1347075; note: nearly all actives have a fitted effect of over 60% in size
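Viability of parental KB-3-1 cells, measured by CellTiter-Glo luminescence, followed a 72 h incubation at 37 °C with pinned compounds in phenol-red-free DMEM containing 10% FBS.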
MCF10A rerep – DNA re-replication induction in MCF 10a cells; MCF 10A DNA re-replication, Hoechst nuclear intensity, 48 h; Potency, µM (doses to about 46.1 µM), hits mostly activators; 2.9% of 350,000 active; AID 624296; note: nearly all actives have a fitted effect of over 50% in size
KB-V1 cytotox – KB-V1 MDR subline cytotoxicity; KB-V1 MDR cells viability, CellTiter-Glo, 72 h; Potency, µM (highest dose often 46.1 µM), hits mostly cytotoxic; 3.4% of 400,000 active; note: nearly all actives have a fitted effect of over 60% in size
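Readout: CellTiter-Glo luminescence, 10 min after addition. Cells: KB-V1 MDR subline, 72 h at 37 degrees C with compound. Analysis: corrected, normalized data fitted to concentration-effect curves.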
SW480 rerep – DNA re-replication induction in SW480 cells | SW480 DNA re-replication, Hoechst DNA content imaging, 48 h | Potency, µM (titrated, usually from 46.1 µM), actives largely listed as activators | 1.8% of 340,000 active | AID 624297; note: nearly all actives have a fitted effect of over 55% in size
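SW480 cells exposed to compounds for 48 hr at 37 C, 5% CO2, then Hoechst-stained 40 min. Nuclear DNA content imaged by fluorescence scanning (405 nm excitation, 500-530 nm emission); re-replication scored as increased high-intensity nuclei.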
Hits are given with their value; - = inactive; ? = inconclusive; . = no result shown; ! = not active in a repeat; [ ] = dose if it differs, or a comment. Calls come from the whole dose curve; as a rule, active = well fitted curve in the direction sought with a large enough effect; inconclusive = small, poorly fitted or top-dose-only effect, or another doubt; inactive = no such curve, though single readings can be large; an effect the other way counts as inactive or inconclusive.

SMILES | ELG1 DNA repair | KB-3-1 tox | MCF10A rerep | KB-V1 cytotox | SW480 rerep
Cc1c(C(=O)NC(C)C)c(-c2ccccc2)nn1-c1ccccc1 | - | - | - | 20.6µM | -
O=C(Nc1ccnn1C1CCN(Cc2cccc(OCCO)c2)CC1)c1cccc(F)c1 | - | . | - | . | -
COc1cc(/C=N\NC(=O)c2ccccc2F)ccc1Oc1ccc([N+](=O)[O-])cn1 | - | ? | 23µM | 7.3µM | ?
CCC1CCCCN1C(=O)c1cc(COc2ccc(-n3cncn3)cc2)on1 (stereo unspecified) | - | 18µM | - | 13µM | -
COc1ccc(NC(=O)c2cc3c(-c4ccc(OC)c(OC)c4)nn(C)c3s2)cc1OC | 1.64µM | ? | - | ? | ?
O=C(Nc1cccc(NC(=O)c2ccco2)c1)c1cccc(Br)c1 | - | - | - | ? | -
O=C(NCCn1cc(SCc2ccc(F)cc2)c2ccccc21)c1c(F)cccc1F | ? | ? | ? | 18µM! | -
CCn1ncc(Br)c1C(=O)Nc1ccc2c(c1)OCCO2 | ? | ? | - | 21µM | -
Cc1c(/C=N/Nc2nc3ccccc3[nH]2)c2ccccc2n1C | - | ? | 16.4µM | ? | ?
Cc1ccc2[nH]c(=O)c3cc(C(=O)NCCc4ccc(Cl)cc4)sc3c2c1 | . | - | . | - | .
CCN(CC)c1ccc2cc(-c3nc(-c4ccc(Cl)cc4Cl)cs3)c(=O)oc2c1 | . | - | . | ? | .
COc1ccccc1CNC(=O)C1CCN(c2ncnc3c2nc2n3CCCCC2)CC1 | ? | - | - | - | -
CC1CCN(c2ccccc2NC(=S)NC(=O)c2cccs2)CC1 | - | - | 10µM | - | -[9.22 µM]
O=C(N/N=C/c1c(O)n(-c2ccccc2Cl)c(=O)c2ccccc12)c1cccnc1 | - | - | ? | ? | 16µM
c1ccc(-c2nc(-c3ccco3)n3ccccc23)cc1 | - | - | 21µM | - | ?
Cc1ccc(C)c2nc(Cl)c(C3NC(=O)c4ccccc4N3)cc12 (stereo unspecified) | ? | ? | ? | ? | -
CCCc1cc(-c2ccc3c(c2)COc2c4ccccc4nn2-3)on1 | ? | - | 16.4µM | - | -
Cn1c(SCC(=O)NC2CCCCC2)nnc1-c1ccccn1 | - | - | - | - | -
O=C(NCc1cc(C(F)(F)F)ccc1Cl)c1cccc2c1C(=O)c1ccc(N3CCC(Cc4ccccc4)CC3)cc1S2(=O)=O | - | - | - | - | -
Cc1ccc(Nc2nc(N)nc(CN3CCN(Cc4ccc5c(c4)OCO5)CC3)n2)c(C)c1 | ? | - | - | - | -
COc1ccc(/C=N\NC(=O)c2cccc([N+](=O)[O-])c2)cc1Cn1cc([N+](=O)[O-])cn1 | 15µM | . | . | . | .
CCc1cc2c(=O)c(-c3ccc4c(c3)OCO4)coc2c(CN(C)C)c1O | - | - | - | - | -
O=C(/C=C/c1ccccc1)NC(=S)Nc1ccccc1C(=O)NC1CCCCC1 | - | - | - | ? | -
CCOC(=O)NN1C(=O)c2ccccc2NC1c1ccc(OC)cc1 (stereo unspecified) | - | - | - | - | -
O=C(Nc1cc([N+](=O)[O-])ccc1N1CCCC1)c1ccco1 | - | - | - | - | -
SMILES | ELG1 DNA repair | KB-3-1 tox | MCF10A rerep | KB-V1 cytotox | SW480 rerep
CC(=O)N1CC(C)Oc2ccc(S(=O)(=O)NC(CC(=O)O)c3ccccc3C)cc21 (stereo unspecified) | - | - | - | ? | -
N#C/C(=C\c1ccc([N+](=O)[O-])o1)C(=O)Nc1ccc(F)cc1 | ? | - | ? | - | ?
Cc1nnc(NC2=NCCC2)s1 | - | - | - | - | -
Cc1nc(Nc2cccc(C(F)(F)F)c2)nc2c1C(=O)CC(C)C2 (stereo unspecified) | - | - | - | - | -
COc1cccc(CN2CCC2(C)C(=O)Nc2cccc(Oc3ccccc3)c2)c1F (stereo unspecified) | . | ? | . | 7.3µM | .
COc1cccc(CN(C)C(=O)c2ccc(NS(=O)(=O)c3ccc(F)cc3)cc2)c1OC | - | - | - | - | -
O=CNc1c(Cl)cc2c(c1Cl)Cc1cc([N+](=O)[O-])ccc1-2 | . | ? | ? | ? | 20.6µM
CCOc1ccccc1CN1CCN(Cc2csc(C(C)=O)c2)CC1CCO (stereo unspecified) | - | - | - | - | -
O=C(Nc1ccc2c(c1)OCCO2)c1ccc(Br)s1 | ? | 18µM | ? | 13µM | -
Cc1cccc(C(=O)Nc2sc3c(c2C(=O)O)CCC3)c1 | ? | ? | - | - | -
